In the supplement of paper PMC13380429:

Test system: Vero E6 infected with SARS-CoV-2
Assay: inhibition of SARS-CoV-2 cytopathic effect; higher = more antiviral protection, active = above 15
Details: 48 h

Measured: inhibition of SARS-CoV-2 cytopathic effect

CC(C)(C)NC(=O)[C@@H]1C[C@@H]2CCCC[C@@H]2CN1C[C@@H](O)[C@H](Cc1ccccc1)NC(=O)[C@H](CC(N)=O)NC(=O)c1ccc2ccccc2n1 [saquinavir]
inactive: 1 nM -9.33% | 8.33 nM -7.46% | 100 nM -1.46% | 833.33 nM -6.25% | 10000 nM -22%

C=C1/C(=C\C=C2/CCC[C@]3(C)[C@@H]([C@H](C)OCCC(C)(C)O)CC[C@@H]23)C[C@@H](O)C[C@@H]1O [maxacalcitol]
inactive: 1 nM 1.71% | 8.33 nM 0.65% | 100 nM -1.77% | 833.33 nM 0.61% | 10000 nM -0.56%

O=C1C=CC[C@@H]2[C@H]3CCCN4CCC[C@@H](CN12)[C@@H]34 [sophocarpine]
inactive: 1 nM -8.47% | 8.33 nM -10.7% | 100 nM -12.4% | 833.33 nM -12.3% | 10000 nM -13.3%

CO/N=C(\C(=O)N[C@@H]1C(=O)N2C(C(=O)OCOC(=O)C(C)(C)C)=C(/C=C\c3scnc3C)CS[C@H]12)c1csc(N)n1 [cefditoren-pivoxil]
inactive: 1 nM -0.67% | 8.33 nM -0.15% | 100 nM -2.07% | 833.33 nM -1.49% | 10000 nM -0.51%

CC(=O)[C@H]1CC[C@H]2[C@@H]3CC=C4C[C@@H](OC(=O)CCC(=O)O)CC[C@]4(C)[C@H]3CC[C@]12C [pregnenolone-succinate]
inactive: 1 nM 5.34% | 8.33 nM 3.1% | 100 nM 3.45% | 833.33 nM 5.79% | 10000 nM 5.05%

c1ccc(-c2ccc(CNc3nc(-c4ccccn4)nnc3-c3ccccc3)cc2)cc1
inactive: 1 nM 1.58% | 8.33 nM 0.74% | 100 nM -1.15% | 833.33 nM -4.89% | 10000 nM -14.7%

CCOC(=O)Nc1ccc(NCc2ccc(F)cc2)cc1N [Retigabine]
inactive: 1 nM -1.92% | 8.33 nM 1.16% | 100 nM -1.6% | 833.33 nM -2.18% | 10000 nM 1.01%

Cc1ccc(C(=O)N(CCCN)[C@@H](c2oc3cc(Cl)ccc3c(=O)c2Cc2ccccc2)C(C)C)cc1
inactive: 1 nM 1.81% | 8.33 nM -1.04% | 100 nM -0.8% | 833.33 nM -2.79% | 10000 nM -24.6%

C[C@]12CC[C@H]3[C@@H](CC[C@]4(O)C[C@@H](O)CC[C@]34C=O)[C@@]1(O)CC[C@@H]2C1=CC(=O)OC1 [K-strophanthidin]
inactive: 1 nM 0.01% | 8.33 nM 0.18% | 100 nM -5.59% | 833.33 nM -12.1% | 10000 nM -16.9%

CCOC(=O)COc1ccc2c(=O)cc(-c3ccccc3)oc2c1 [efloxate]
inactive: 1 nM -1.98% | 8.33 nM 0.67% | 100 nM 0.32% | 833.33 nM -1.24% | 10000 nM -0.78%

NS(=O)(=O)c1cccc2c1c([N+](=O)[O-])cc1nc(O)c(O)nc12
inactive: 1 nM 2.79% | 8.33 nM 2.79% | 100 nM 2.47% | 833.33 nM 1.7% | 10000 nM -1.01%

O=C(NC1CCN(CCc2c[nH]c3ccccc23)CC1)c1ccccc1 [indoramin]
inactive: 1 nM 0.38% | 8.33 nM 1.24% | 100 nM 0.6% | 833.33 nM -1.28% | 10000 nM -4.57%

CC(Cc1ccccc1)(NC(=O)CN)c1ccccc1 (stereo not given) [remacemide]
inactive: 1 nM 0.2% | 8.33 nM 0.62% | 100 nM -0.89% | 833.33 nM 0.88% | 10000 nM 0.24%

O=C(Nc1c(Cl)cncc1Cl)c1ccc(OC(F)F)c(OCC2CC2)c1 [roflumilast]
inactive: 1 nM -0.45% | 8.33 nM 1.68% | 100 nM 0.72% | 833.33 nM -0.19% | 10000 nM 0.85%

CN1CCC[C@@H]1CCSc1ccc(O)cc1
inactive: 1 nM 0.25% | 8.33 nM 0.01% | 100 nM 0.07% | 833.33 nM -1.07% | 10000 nM -3.04%

COc1ccccc1S(=O)(=O)Nc1ccc2c(c1)CN(C)C(=O)N2
inactive: 1 nM 2.59% | 8.33 nM 3.07% | 100 nM 0.97% | 833.33 nM 1.47% | 10000 nM -5.29%

Cc1cc(CC(=O)O)n(C)c1C(=O)c1ccc(Cl)cc1 [zomepirac]
inactive: 1 nM -4.55% | 8.33 nM -6.14% | 100 nM -5.66% | 833.33 nM -0.27% | 10000 nM -0.22%

Cn1nccc1Nc1nccc(-c2ccn([C@H](CO)c3ccc(Cl)c(F)c3)c(=O)c2)n1
inactive: 1 nM 0.72% | 8.33 nM 0.13% | 100 nM -0.395% | 833.33 nM -5.82% | 10000 nM -9.29%
